Source: PubChem BioAssay
Only some compounds are listed: those with a hit (about 0.9% of all), similar ones and a draw of the others.
TR-FRET SRC-2 ct = flags TR-FRET format artefacts in PPARgamma SRC-2 recruitment agonist screen. TR-FRET ratio at 8 µM. TR-FRET artefact counter-screen; hits give high values. 200,000 tested, 0.4% active
SRC3 TRFRET art = counter-screen for PPARgamma SRC-3 recruitment agonists: TR-FRET artefact. TR-FRET ratio at 8 µM. PPARgamma/SRC-3 format; hits give high values. 99,000 tested, 0.39% active. AID 1048
PPARg SRC-1 ag = agonists of human PPARgamma SRC-1 coactivator recruitment. activation, % at 8 µM. PPARgamma-SRC-1 coactivator recruitment biochemical assay. P37231. 200,000 tested, 0.41% active; in the data active means activation above about 19%;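 further: 0% = DMSO and 100% = reference agonist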
SRC1 TRFRET art = TR-FRET artefact, counter-screen to PPARgamma/SRC-1 agonist assay | TR-FRET detection artefact counter-screen, emission ratio; hits give high values | TR-FRET ratio at 8 µM | 99,000 tested, 0.34% active | AID 1051; in the data active means TR-FRET ratio above about 2300
PPARg SRC-3 ag = agonists of human PPARgamma SRC-3 coactivator recruitment; 200,000 tested, 0.26% active; activation, % at 8 µM; biochemical PPARgamma/SRC-3 coactivator recruitment assay; P37231; in the data active means activation above about 23%;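 further: 0% = DMSO and 100% = reference agonist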
PPARg SRC-2 ag = agonists of SRC-2 recruitment by human PPARgamma | P37231 | PPARgamma LBD-SRC-2 recruitment, biochemical | activation, % at 8 µM | 200,000 tested, 0.34% active | AID 1032; in the data active means activation above about 22%;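 further: 0% = vehicle and 100% = reference agonist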
PPARg SRC2 conf = human PPARgamma SRC-2 recruitment agonism, confirmation. biochemical SRC-2 recruitment by PPARgamma. 790 tested, 52% active. shares compounds with PPARg SRC-3 ag. activation, % at 8 µM; in the data active means activation above about 22%;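 further: 0% = vehicle alone and 100% = reference agonist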
PPARg SRC1 conf = confirmation of agonists of SRC-1 recruitment by human PPARgamma. shares compounds with PPARg SRC-3 ag. 790 tested, 43% active. PPARgamma–SRC-1 coactivator recruitment biochemical assay. activation, % at 8 µM; in the data active means activation above about 20%;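 further: 0% = vehicle wells and 100% = reference agonist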
PPARg SRC3 conf = human PPARgamma SRC-3 recruitment agonism, confirmation; biochemical PPARgamma-SRC-3 coactivator recruitment, agonist mode; 790 tested, 29% active; AID 1301; activation, % at 8 µM; shares compounds with PPARg SRC-3 ag; in the data active means activation above about 24%;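 further: 0% = vehicle wells and 100% = reference agonist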
Starred values were filed as active, the others as inactive; x = no result shown. Unless noted, no stated cut-off is given here; in the data, active means TR-FRET ratio above about 2000; inactive means the rest.

SMILES	TR-FRET SRC-2 ct	SRC3 TRFRET art	PPARg SRC-1 ag	SRC1 TRFRET art	PPARg SRC-3 ag	PPARg SRC-2 ag	PPARg SRC2 conf	PPARg SRC1 conf	PPARg SRC3 conf
N#Cc1cc2c(nc1SCc1cccc(Cl)c1)CCCCC2	1696	x	18	x	-2	17	x	x	x
COc1ccc2c(c1)nc(SCC(=O)c1ccc(Br)s1)n2C	1815	x	16	x	22	28*	39*	27*	28*
CCOc1cc(C2C(C#N)=C(N)SC(N)=C2C#N)ccc1OCCN1CCOCC1	2438*	x	30*	x	46*	36*	-2	0	1
Cc1cc2cc3c(cc2nc1SCc1ccc(C(=O)O)cc1)OCCO3	1513	1655	10	1728	-6	12	x	x	x
COc1ccc(Cc2nnc(NS(=O)(=O)c3ccc(Cl)cc3)s2)cc1OC	1453	1490	-10	1681	-3	2	x	x	x
COc1cccc(OC)c1C(=O)Nc1nnc(-c2cccs2)s1	1921	2204*	31*	2546*	16	28*	27*	21*	20
CCN(CC)c1ccc(/C=C(/C#N)c2nc3ccc(C)cc3[nH]2)c(OC(C)C)c1	1540	x	7	x	8	1	x	x	x
Oc1ccc2n[nH]nc2c1	1648	1789	2	1684	2	5	x	x	x
COCC(=O)NCc1ccc2c(c1)cc(C)n2C	1821	1649	6	1864	0	6	x	x	x
CC(=O)C1=C(O)C(=O)N(CCc2c[nH]c3ccccc23)C1c1cccc(O)c1 (stereo not given)	1589	x	-6	x	-3	-1	x	x	x
CCOC(=O)CCS(=O)(=O)c1nc(-c2ccccc2)cc(C(F)(F)F)n1	1475	x	15	x	13	15	x	x	x
O=C1NC(c2ccccc2)C(C(=O)c2cccs2)=C1O (stereo not given)	1704	x	20*	x	14	10	10	8	7
S=C(NCc1ccc2c(c1)OCO2)Nc1ccc2nsnc2c1	2840*	3652*	61*	3812*	56*	91*	23*	28*	14
Oc1ccc(Br)cc1C=Nc1cccn2cc(-c3ccccc3)nc12	1895	1820	19	1670	11	23*	17	16	14
c1ccc2c(-c3cc(C4CCNCC4)[nH]n3)cccc2c1	1728	1688	4	1825	6	12	x	x	x
CC(C)CNc1nc(Oc2ccc(=O)[nH]n2)nc(N2CCOCC2)n1	1617	1606	0	1548	1	8	x	x	x
Clc1ccccc1-c1nnc2sc(-c3ccc(Br)o3)nn12	1961	x	5	x	18	12	x	x	x
O=C(O)C1=C[C@H](c2csc3ccccc23)C[C@H](OCc2ccc(CO)cc2)O1	1599	1734	24*	1867	9	15	3	-3	1
CCOC(=O)N1CCC(NC(=O)CSc2cc(=O)n(CC)c3ccccc23)CC1	2762*	x	55*	x	45*	48*	38*	27*	25*
COc1ccc(/C=N/c2c(-c3ccco3)nc3ccccn23)cc1OC	1874	x	34*	x	29*	23*	17	8	6
O=c1[nH]c(S)nc2sc3c(c12)CCCC3	2002*	2183*	23*	2564*	13	29*	17	11	12
OC1(c2ccc(Cl)cc2)CN(c2ccccc2)C2=[N+]1CCS2 (stereo not given)	1612	1793	8	1791	5	6	x	x	x
CC(C)C(OC(=O)c1cc2occc2n1C)C(=O)NCc1ccc2c(c1)OCO2 (stereo not given)	1600	1951	33*	1700	31*	13	11	21*	20
O=C(CSc1ncnc2c1oc1ccccc12)Nc1cccc(C(F)(F)F)c1	2069*	x	21*	x	29*	35*	30*	20*	18
CC(C)=CCCC(C)CN1CCC(N2CCC(C(=O)NC(C)C)CC2)CC1 (stereo not given)	1692	1496	9	1748	2	4	x	x	x
SMILES	TR-FRET SRC-2 ct	SRC3 TRFRET art	PPARg SRC-1 ag	SRC1 TRFRET art	PPARg SRC-3 ag	PPARg SRC-2 ag	PPARg SRC2 conf	PPARg SRC1 conf	PPARg SRC3 conf
Cc1cc2ccccc2n1CCNC(=O)c1ccc(S(=O)(=O)N2CCCCC2)cc1	3753*	x	24*	x	44*	26*	93*	80*	70*
COc1cccc(C2C(C(=O)c3cccs3)=C(O)C(=O)N2CCN(C)C)c1OC (stereo not given)	1515	x	-2	x	1	10	x	x	x
CN1CCN(C(=O)CCCOc2cc(=O)n(C)c3ccccc23)CC1	1511	x	6	x	6	7	x	x	x
CN(C)c1ccc(N=Cc2ccco2)cc1	2974*	x	67*	x	74*	85*	5	3	3
Cc1ccc(Cn2cnc3c(cnn3-c3ccc(F)cc3)c2=O)cc1	1614	1656	0	1889	3	-2	x	x	x
O=C(CSc1ncnc2c1oc1ccccc12)Nc1cccc(Cl)c1	1548	x	11	x	33*	25*	27*	22*	19
CCCC(=O)NCCc1cc(OC)c(OC)cc1Br	1627	1761	-3	1788	0	-5	x	x	x
Cc1ccc2nc(-c3ccc(SCC(=O)N4CCc5ccccc54)nc3)[nH]c2c1	1365	2738*	6	1724	3	-2	x	x	x
CCNc1nc(NC(C)(C)C)nc(SCC(N)=O)n1	1381	1729	-5	1594	4	1	x	x	x
Nc1ccc(Nc2nc(-c3ccncc3)cs2)cc1	1644	x	11	x	33*	19	5	3	3
COc1ccccc1-n1c(SCC(=O)NC(C)(C)C)nc(O)cc1=O	1559	x	6	x	4	6	x	x	x
CCc1ccc2c(c1)cc(CN(C(=S)Nc1ccc(Cl)cc1)C1CC1)c1nnnn12	1566	x	48*	x	1	-4	x	x	x
N#CCCN(C(=O)COc1ccc(F)cc1Br)c1ccccc1F	1617	1448	-3	1526	-1	0	x	x	x
Cc1ccc(N2CSC3=C(C#N)C(c4cccs4)CC(=O)N3C2)cc1 (stereo not given)	2106*	x	13	x	19	29*	4	0	2
